# In the library only some 2.1% were active in any assay of this set; here they are far more common.
# HNF4A DNA FP: change in binding of human HNF4A to DNA, primary screen, biochemical, fluorescence polarization, FITC-DNA | actives 0.3% (n = 360,000) | activity change, % at 10 µM | Hepatocyte nuclear factor 4-alpha (Homo sapiens), P41235 | 1 h | AID 1224865, 2016; in the data active = activity change above about 30%, passing the limit was not always enough
# Rpn11 inh: Rpn11 (PSMD14) deubiquitinase inhibitors, primary screen, biochemical, fluorescence polarization, uHTS; 26S proteasome non-ATPase regulatory subunit 14 (Homo sapiens), O00487; inhibition, % at 20 µM; actives 0.59% (n = 360,000); human 26S proteasome, Ub4-pepOG fluorescence polarization; 20S core pre-blocked with epoxomicin; AID 588493, 2011;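 active = inhibition at 20 µM, scaled to each plate's controls, above about 33%, limit read from the data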
# Target sequence (O00487 whole entry, looked up): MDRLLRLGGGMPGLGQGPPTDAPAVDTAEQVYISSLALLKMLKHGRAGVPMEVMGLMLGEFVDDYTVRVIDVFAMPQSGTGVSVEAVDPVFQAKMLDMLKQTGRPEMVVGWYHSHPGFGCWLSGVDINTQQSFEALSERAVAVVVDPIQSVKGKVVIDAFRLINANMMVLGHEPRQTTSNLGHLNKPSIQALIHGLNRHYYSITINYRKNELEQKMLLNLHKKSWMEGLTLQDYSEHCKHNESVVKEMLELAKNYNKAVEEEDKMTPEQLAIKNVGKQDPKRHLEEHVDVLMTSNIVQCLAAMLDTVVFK
# TPT1 inhibitor: Candida albicans TPT1 enzyme inhibitors, primary screen, biochemical, fluorescence polarization; tRNA 2'-phosphotransferase TPT1 (Candida albicans SC5314); recombinant caTPT1, FP RNA substrate dephosphorylation; inhibition, % at 5 µM; actives 0.81% (n = 300,000);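 active = inhibition above the mean of all tested compounds plus 3 SD, set per screening campaign, cut at about 24% in these data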;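 also: plate controls were DMSO alone for no effect and ferristatin control at 100 nM for full effect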
# Myeloid diff 2: induction of myeloid progenitor differentiation, primary screen, cell-based, flow cytometry, MLPCN library | calls only at 10 µM | ER-HoxA9 myeloid progenitors, lysozyme-GFP differentiation | actives 1% (n = 360,000);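 active = normalized GFP-positive differentiation at or above the plate's own cutoff, the solvent-only control mean plus 3 SD; inconclusive = no clear call, values can overlap the other calls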;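 also: cells exposed to compound for four days before flow analysis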
# caTPT1 confirm: Candida albicans TPT1 inhibitors, confirmation, biochemical, fluorescence polarization, triplicate; shares compounds with TPT1 inhibitor; recombinant caTPT1, RNase T1 coupled; inhibition, % at 5 µM; actives 74% (n = 2,400); AID 2149, 2009;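 active = inhibition above the primary screen limit, the mean inhibition of all tested compounds plus 3 SD, cut at about 25% in these data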
# RNase T1 inh: RNase T1 inhibitors, counter-screen for TPT1 inhibitor project, biochemical, fluorescence polarization; shares compounds with TPT1 inhibitor; RNase T1 cleavage, 1536-well; inhibition, % at 5 µM; actives 83% (n = 2,400);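 active = inhibition above the solvent-only control well mean plus 3 SD, limit set per screening run, cut at about 23% in these data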;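 also: plate controls were DMSO wells with enzyme for no effect and wells without RNase T1 for full effect; inhibitors block cleavage so intact labeled substrate keeps polarization high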
# Target sequence (P00651 whole entry, looked up): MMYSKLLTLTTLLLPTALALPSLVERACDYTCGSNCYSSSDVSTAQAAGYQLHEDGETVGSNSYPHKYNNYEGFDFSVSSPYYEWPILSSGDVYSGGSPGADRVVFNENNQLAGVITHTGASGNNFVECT
# The depositor's hits bear a star; i = inactive; ? = inconclusive; / = no result shown; + = active, no number.
SMILES,HNF4A DNA FP,Rpn11 inh,TPT1 inhibitor,Myeloid diff 2,caTPT1 confirm,RNase T1 inh
CCc1nc2ccccc2n1CC1CC1(Cl)Cl (configuration not stated),0,-9,0,i,/,/
COc1ccccc1N1CCN(C(=O)c2ccc3c(c2)CCN3S(C)(=O)=O)CC1,5,-1,-9,i,/,/
CCN(CC)CC(=O)Nc1nc(-c2ccc(Cl)cc2)cs1,3,-2,41*,i,0,4
Cc1ccc(N/C=C2/Sc3ccccc3NC2=O)cc1,32,/,28*,i,47*,53*
CCn1c2ccccc2c2cc(N)ccc21,36,/,26*,i,28*,40*
Cc1ccc(O)c(C(=O)c2cc(C#N)c3nc4ccccc4n3c2)c1,81,/,39*,/,59*,72*
COc1ccc(/C=C/C(=O)c2ccncc2)c2ccccc12,1,32,63*,i,73*,81*
COc1cc(NC(=O)C2=C(N3CCOCC3)/C(=C\c3ccc(N(C)C)cc3)CCC2)cc(OC)c1OC,6,29,32*,i,21,26*
O=C(NS(=O)(=O)Nc1ccc(Br)cn1)c1c[nH]c2ccccc12,0,7,-4,i,/,/
O=C(COC(=O)/C=C/c1ccccc1)NCc1ccco1,1,-5,/,i,/,/
O=C(c1ccco1)[C@@H]1[C@@H]2C(=O)N(c3ccc(F)cc3)C(=O)[C@@H]2[C@H]2C=Cc3ccccc3N21,18,14,30*,i,21,31*
c1ccc(CSc2ccc3nnc(-c4ccccn4)n3n2)cc1,-3,-2,0,i,/,/
O=C(NC(NC(=O)c1ccccc1)c1ccccc1)c1ccccc1,-2,9,2,i,/,/
O=C(O)c1ccc(/C=C/c2ccc3cccc(O)c3n2)cc1,-6,9,/,i,/,/
O=C(N/N=C/c1c(O)ccc2ccccc12)c1cccc(C(F)(F)F)c1,92*,/,135*,?,149*,137*
N#CCC(=O)Nc1ccc(C(=O)OC(C(=O)Nc2ccc([N+](=O)[O-])cc2Br)c2ccccc2)cc1 (configuration not stated),14,33,/,i,/,/
CCOc1ccc(-c2nnn(CC(=O)NCCc3c[nH]c4ccccc34)n2)cc1,-3,2,0,i,/,/
CN(C)c1ccc(/C=C(\C#N)c2ccccn2)cc1,31,/,86*,i,83*,92*
CNC(=S)NNC(=O)c1oc2nc(-c3ccccc3)cc(C)c2c1N,1,18,0,i,/,/
COC1=CC(=Cc2c(N)n3nc(CC(=O)N4CCOCC4)sc3nc2=O)C=C(OC)C1=O,62*,/,50*,i,132*,131*
CCN(CC)c1ccc2cc(S(=O)(=O)c3ccc(C)cc3)c(=O)oc2c1,50*,-154,70*,i,72*,81*
COc1ccc(N/C=C2/Sc3ccccc3NC2=O)cc1,0,-6,-3,i,/,/
CCOC(=O)c1c(-c2ccc(OC)cc2)csc1/N=C/C1C(=O)CCCC1=O,4,32,172*,i,25*,36*
CC(=O)N1c2ccccc2C2(O)N=C(C)SC12 (configuration not stated),3,3,-2,i,/,/
CCOC(=O)c1c(C)[nH]c(C(=O)N/N=C/c2cccc(OC)c2)c1C,-2,2,-3,i,/,/
SMILES,HNF4A DNA FP,Rpn11 inh,TPT1 inhibitor,Myeloid diff 2,caTPT1 confirm,RNase T1 inh
CC(C)N1CCc2c(sc(N)c2C#N)C1,19,30,30*,i,42*,48*
CCOC(=O)c1c(NS(C)(=O)=O)sc2c1CCC(C)C2 (configuration not stated),-1,7,-2,i,/,/
Cc1ccc2nc(NC(=O)CN3C(=O)NC4(CCCCC4)C3=O)sc2c1,-2,0,2,i,/,/
O=C(O)c1ccc(N/N=C/C=C/c2ccc([N+](=O)[O-])o2)cc1,24,33,44*,i,63*,72*
CCOc1ccc(-n2c(SCc3ccc(C(=O)OC)o3)nc3c(c2=O)SCC3)cc1,-4,-11,0,i,/,/
O=C(N/N=C/c1cc(Br)cc(Br)c1O)c1cccc(N2CCCC2=O)c1,8,/,54*,i,68*,73*
O=C(N/N=C/c1c(O)n(-c2ccccc2Cl)c(=O)c2ccccc12)C1COc2ccccc2O1 (configuration not stated),15,34,26*,i,65*,79*
O=C1CCC(=O)N1c1ccc(-c2nc3ccccc3s2)cc1,5,18,52*,i,11,18
Cc1ccc(-n2nnnc2SCC(=O)N2CC(=O)Nc3ccccc32)cc1,9,6,28*,i,36*,46*
CN1/C(=C\C=C2/C(=O)Oc3ccccc3C2=O)C(C)(C)c2ccccc21,/,/,98*,/,5,13
O=C(COc1ccccc1)NN1C(=O)CSC1=S,-1,3,3,i,/,/
C=CCn1c(SCC(=O)Nc2ccc(F)cc2)nc2ccccc2c1=O,1,-3,-3,i,/,/
Cc1ccc(OCC(=O)N2CCc3ccccc3C2)c([N+](=O)[O-])n1,-1,0,2,i,/,/
COc1ccc(N=C2O/C(=C/c3sc(=S)n(CC4CCCO4)c3O)N=C2C#N)cc1 (configuration not stated),31,/,45*,i,52*,61*
COC(=O)Nc1ccc2c(c1)Nc1ccccc1CC2,9,0,-2,i,/,/
Cc1cccc(NC(=O)c2sc3nc4c(c(-c5cccs5)c3c2N)CN(C)CC4)c1,18,27,38*,+,28*,35*
Cc1nc2ccccc2nc1OCC(=O)Nc1ccccc1,0,10,96*,i,4,5
CC(C)c1cc(=O)oc2c3c4c(cc12)CCCN4CCC3,13,1,29*,i,32*,41*
O=C(CSc1oc(-c2ccc(F)cc2)nc1S(=O)(=O)c1ccccc1)NCC1CCCO1 (configuration not stated),1,-3,-4,i,/,/
